Where “and” joins values, the source holds several entries; their conditions need not be identical. Identical values can stand only once. Screen size: about 5,500 compounds; about 2,000 (36%) were called active. About 18% were inconclusive and are not listed. No stated cut-off is given here; in the data, active means normalized growth mostly below about 0.91 (no sharp cut-off); inconclusive means no clear call, values can overlap the other calls; inactive means mostly above about 0.92. The list shows a part of the results.
Assay: chemical genetic growth profiling, strain panel (AID 1159580);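 further: tested at 20 µM; growth read once vehicle control cultures reached saturation at 30 °C; 1 = growth at the plate median or of vehicle wells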
Conditions: S. cerevisiae deletion strains, growth OD

Measured: normalized growth

CC(=O)OCC1=C(C(=O)O)N2C(=O)[C@@H](NC(=O)CCCC(N)C(=O)O)C2SC1 (some centres not stated)
inactive: locus YAL013W, strain DEP1, stronger effect = lower value 1.02 | locus YAL021C, strain ccr4, stronger effect = lower value 1.01 | locus YAL026C, strain drs2, stronger effect = lower value 1.01 | locus YAL030W, strain snc1, stronger effect = lower value 0.998 | locus YBL061C, strain skt5, stronger effect = lower value 0.997 | locus YBR009C, strain hhf1, stronger effect = lower value 1.02 | locus YBR021W, strain FUR4, stronger effect = lower value 0.998 | locus YBR023C, strain chs3, stronger effect = lower value 0.987 | locus YBR171W, strain sec66, stronger effect = lower value 1 | locus YBR229C, strain ROT2, stronger effect = lower value 1 | locus YBR231C, strain swc5, stronger effect = lower value 0.992 | locus YBR279W, strain paf1, stronger effect = lower value 0.989 | locus YCL011C, strain gbp2, stronger effect = lower value 1 | locus YCL016C, strain dcc1, stronger effect = lower value 0.988 | locus YCL029C, strain bik1, stronger effect = lower value 1.02 | locus YCL061C, strain MRC1, stronger effect = lower value 0.997 | locus YCL069W, strain vba3, stronger effect = lower value 0.997 | locus YCR088W, strain abp1, stronger effect = lower value 0.998 | locus YDL005C, strain med2, stronger effect = lower value 0.992 | locus YDL035C, strain GPR1, stronger effect = lower value 1.03 | locus YDL040C, strain nat1, stronger effect = lower value 0.99 | locus YDL074C, strain BRE1, stronger effect = lower value 1 | locus YDL101C, strain DUN1, stronger effect = lower value 1.01 | locus YDL134C, strain PPH21, stronger effect = lower value 1.01 | locus YDL185W, strain tfp1, stronger effect = lower value 1 | locus YDL192W, strain arf1, stronger effect = lower value 1.01 | locus YDR001C, strain nth1, stronger effect = lower value 0.99 | locus YDR069C, strain doa4, stronger effect = lower value 1.01 | locus YDR101C, strain arx1, stronger effect = lower value 1 | locus YDR137W, strain rgp1, stronger effect = lower value 0.985 | locus YDR150W, strain NUM1, stronger effect = lower value 1.02 | locus YDR159W, strain sac3, stronger effect = lower value 1.01 | locus YDR162C, strain NBP2, stronger effect = lower value 1.02 | locus YDR195W, strain ref2 0.963 | locus YDR297W, strain sur2, stronger effect = lower value 0.999 | locus YDR318W, strain mcm21, stronger effect = lower value 1.05 | locus YDR334W, strain swr1, stronger effect = lower value 0.996 | locus YDR335W, strain msn5, stronger effect = lower value 0.992 | locus YDR388W, stronger effect = lower value 0.986 | locus YDR392W, strain spt3, stronger effect = lower value 0.942 | locus YDR502C, strain sam2, stronger effect = lower value 1.04 | locus YEL003W, strain gim4, stronger effect = lower value 0.994 | locus YEL037C, strain rad23, stronger effect = lower value 0.99 | locus YEL061C, strain CIN8 (second series), stronger effect = lower value 0.991 | locus YEL061C, strain CIN8, stronger effect = lower value 1.01 | locus YER015W, strain faa2, stronger effect = lower value 0.993 | locus YER016W, strain bim1, stronger effect = lower value 0.999 | locus YER110C, stronger effect = lower value 0.994 | locus YER111C, strain swi4, stronger effect = lower value 0.995 | locus YER155C, strain BEM2 (second series), stronger effect = lower value 1 | locus YER155C, strain BEM2, stronger effect = lower value 1 | locus YER167W, strain BCK2, stronger effect = lower value 1.03 | locus YFR010W, strain ubp6, stronger effect = lower value 1.01 | locus YGL078C, strain dbp3, stronger effect = lower value 1.01 | locus YGL086W, strain mad1, stronger effect = lower value 1.04 | locus YGL167C, strain pmr1, stronger effect = lower value 0.992 | locus YGL173C, strain kem1, stronger effect = lower value 1.01 | locus YGL227W, strain vid30, stronger effect = lower value 0.994 | locus YGL240W, strain doc1, stronger effect = lower value 0.998 | locus YGL248W, strain PDE1, stronger effect = lower value 1 | locus YGL253W, strain hxk2, stronger effect = lower value 0.982 | locus YGR078C, strain PAC10, stronger effect = lower value 1.01 | locus YGR135W, strain pre9, stronger effect = lower value 1.06 | locus YGR229C, strain SMI1, stronger effect = lower value 1.01 | locus YGR252W, strain gcn5, stronger effect = lower value 1.04 | locus YHR013C, strain ard1, stronger effect = lower value 1.09 | locus YHR027C, strain rpn1, stronger effect = lower value 0.99 | locus YHR030C, strain SLT2, stronger effect = lower value 1.01 and 0.982 | locus YHR079C, strain IRE1 (second series), stronger effect = lower value 0.999 | locus YHR079C, strain IRE1, stronger effect = lower value 0.988 | locus YHR094C, strain hxt1, stronger effect = lower value 0.991 | locus YHR129C, strain ARP1, stronger effect = lower value 1 | locus YHR142W, strain chs7, stronger effect = lower value 0.994 | locus YHR200W, strain rpn10, stronger effect = lower value 1.02 | locus YIL066C, strain RNR3, stronger effect = lower value 1.04 | locus YIL073C, strain SPO22, stronger effect = lower value 1.25 | locus YIL125W, strain kgd1, stronger effect = lower value 1 | locus YIR030C, strain dcg1, stronger effect = lower value 1 | locus YJL092W, strain hpr5, stronger effect = lower value 0.993 | locus YJL095W, strain BCK1 (second series), stronger effect = lower value 0.99 | locus YJL095W, strain BCK1, stronger effect = lower value 1.01 | locus YJL115W, strain asf1, stronger effect = lower value 0.985 | locus YJL129C, strain trk1, stronger effect = lower value 1 | locus YJL134W, strain LCB3, stronger effect = lower value 1 | locus YJL154C, strain vps35, stronger effect = lower value 0.986 | locus YJL164C, strain tpk1, stronger effect = lower value 1.01 | locus YJL166W, strain qcr8, stronger effect = lower value 0.989 | locus YJL168C, strain set2, stronger effect = lower value 0.996 | locus YJL187C, strain SWE1 (second series), stronger effect = lower value 1.03 | locus YJL187C, strain SWE1, stronger effect = lower value 0.994 | locus YJR043C, strain POL32, stronger effect = lower value 1.01 | locus YJR066W, strain TOR1, stronger effect = lower value 0.942

— PubChem BioAssay AID1159580 (chemical genetic matrix, 2015)
